ARNT TACC3 PPI: ARNT/TACC3 interaction disruption | Q9Y6A5 | AlphaScreen His-ARNT PAS-B/GST-TACC3 binding, luminescence; TACC3 fragment carries E629A point mutation | inhibition, % at 9.99 µM | actives 0.66% (n = 390,000);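 active = mean inhibition of replicates at least 50% and at least half of replicates each reaching 50%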;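 also: 0% = complete ARNT plus TACC3 wells and 100% = ARNT alone without TACC3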
SIRT5 block: blocks human SIRT5 desuccinylation of peptide. Purified SirT5, succinyl-peptide AMC, trypsin-coupled fluorescence. inhibition, % at 15 µM. actives 1.1% (n = 330,000); in the data active = inhibition above about 15%
PfHsp90 yeast 2: inhibits growth of yeast expressing Plasmodium falciparum Hsp90; S. cerevisiae expressing PfHsp90, BacTiter-Glo ATP, 48 h; yeast lacking PDR1 and PDR3 efflux regulators; inhibition, % at 9.4 µM; actives 0.32% (n = 310,000); AID 504621;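 active = every replicate shows inhibition above about 80%, whatever the replicate mean, limit read from the data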;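 also: 0% = DMSO neutral controls and 100% = 20 µM radicicol positive controls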
Casp6 inh: caspase-6 (human) enzyme inhibition; purified caspase-6, Z-VEID-R110 cleavage fluorescence; inhibition, % at 12.5 µM; actives 0.53% (n = 350,000); AID 686996;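 active = mean inhibition across replicates at least about 35%, with every replicate also reaching that limit, limit read from the data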;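 also: 0% = median of neutral control wells and 100% = no fluorescence left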
NSD2 inh: blocks human histone methyltransferase NSD2. NSD2 peptide methylation, AlphaScreen, 120 min. inhibition, % at 12.5 µM. actives 0.54% (n = 310,000). AID 743445; in the data active = inhibition above about 50%
* = called active by the depositor; . = not tested or not shown; + = active, no number. Sampled rows, rich in hits. Any-hit rate of the full collection: about 2.1%.

SMILES	ARNT TACC3 PPI	SIRT5 block	PfHsp90 yeast 2	Casp6 inh	NSD2 inh
O=C(NCCO)Nc1ccc(Cl)cc1	-3	19*	-7	-1	-3
CC(C)(C)C1C/C(=C/c2ccccn2)C(=O)/C(=C/c2ccccn2)C1 (centres undefined)	2	.	100*	.	.
O=C(NCc1ccc2c(c1)OCO2)C(=O)NCC1OCCN1S(=O)(=O)c1ccc(Cl)cc1 (centres undefined)	2	22*	-6	0	-1
O=C(N[C@H]1CC[C@H](CCNS(=O)(=O)c2ccc(F)cc2)O[C@@H]1CO)c1cnccn1	1	-2	.	1	.
O=C(/C=C/c1ccccc1)CCN1CCCCC1	-1	1	117*	-3	7
COc1ccccc1NC(=O)C(C)OC(=O)CCC1CCCCC1 (centres undefined)	-11	-3	-29	53*	10
C[C@H](CO)N1C[C@H](C)[C@@H](CN(C)Cc2ccc(C(=O)O)cc2)Oc2ccc(NC(=O)Nc3cccc4ccccc34)cc2CC1=O	-6	3	.	5	.
Cc1ccc(S(=O)(=O)N(C)C[C@@H]2Oc3cc(C#Cc4ccccc4)ccc3S(=O)(=O)N([C@@H](C)CO)C[C@@H]2C)cc1	7	5	.	39*	.
C[C@H](CO)N1C[C@H](C)[C@@H](CN(C)CC2CCCCC2)Oc2ccc(NS(C)(=O)=O)cc2CC1=O	5	-6	.	-7	.
Cc1ccc(C(=O)N(Cc2nc(-c3ccc(C)cc3)no2)C(C)C)cc1	.	17*	11	-3	.
Oc1ccc2ccccc2c1/C=N/Nc1nnc(-c2ncc[nH]2)c2ccccc12	-1	.	122*	.	.
N#C/C(=C\c1cccc([N+](=O)[O-])c1)C(=O)NCc1cccnc1	4	.	-28	.	0
CCS(=O)(=O)NCC[C@H]1CC[C@H](NS(=O)(=O)c2cccc(Cl)c2)[C@@H](CO)O1	1	-10	.	4	.
O=C(NCc1ccccn1)[C@H]1[C@H](CO)[C@H]2Cn3c(cccc3=O)[C@@H]1N2CC1CCCC1	.	0	.	2	.
C[C@@H]1CN([C@H](C)CO)S(=O)(=O)c2ccc(C#C[C@@H](C)O)cc2O[C@@H]1CN(C)C(=O)C1CC1	-5	5	.	0	.
C[C@@H]1CN([C@H](C)CO)S(=O)(=O)c2ccc(C3=CCCCC3)cc2O[C@H]1CN(C)C(=O)Nc1ccc2c(c1)OCO2	7	20*	.	0	.
COc1ccc(CNC(=O)N2CCN(c3ccccc3)CC2)cc1	-3	16*	-35	-1	37
O=C(Nc1ccc(F)cc1)N[C@H]1C=C[C@H](CC(=O)N2CCOCC2)O[C@H]1CO	.	-1	.	0	.
C[C@H]1CN([C@@H](C)CO)C(=O)c2cc(C3=CCCC3)cnc2O[C@@H]1CN(C)Cc1ccc(F)cc1	11	1	.	-1	.
O=C(c1ccncc1)N1CCN(c2ccc(F)cc2)CC1	7	.	1	.	-2
C[C@@H]1CN([C@H](C)CO)C(=O)Cc2cc(NS(=O)(=O)c3ccccc3)ccc2O[C@H]1CN(C)Cc1ccc(C(F)(F)F)cc1	-20	0	.	0	.
Oc1c(Br)cc(Br)c2cccnc12	8	-6	107*	11	.
Cc1nn(-c2ccccc2)c(Cl)c1/C=N/Nc1nc2ccccc2[nH]1	.	-2	11	-7	0
O=C1Cc2cccc(=O)c(O)c2C(=O)O1	.	5	.	38*	23
O=C(/C=C/c1ccc([N+](=O)[O-])cc1)OCC(=O)c1ccc[nH]1	-1	23*	-23	0	-1
SMILES	ARNT TACC3 PPI	SIRT5 block	PfHsp90 yeast 2	Casp6 inh	NSD2 inh
C[C@H](CO)N1C[C@H](C)[C@@H](CN(C)C(=O)Nc2ccccc2)Oc2c(NS(=O)(=O)c3cccs3)cccc2C1=O	-3	24*	14	-1	.
C/C=C/c1ccc2c(c1)O[C@H](CN(C)Cc1cccc(F)c1)[C@H](C)CN([C@@H](C)CO)S2(=O)=O	7	19*	.	1	.
C[C@@H]1CCCCO[C@@H](CN(C)Cc2ccc(C(=O)O)cc2)[C@H](C)CN([C@H](C)CO)C(=O)c2cc(NS(=O)(=O)c3ccccc3)ccc2O1	-14	.	.	.	.
COc1ccc(C=CC(=O)c2ccc(OCc3ccccc3)c(OC)c2)cc1OC	.	2	.	.	1
C[C@@H]1CN([C@H](C)CO)C(=O)Cc2cc(NC(=O)C3CC3)ccc2O[C@@H]1CN(C)Cc1ccccc1	-17	99*	.	-1	.
Cn1cnc(CCNC(=O)C[C@@H]2CC[C@@H]3[C@H](COC[C@@H](O)CN3C(=O)Nc3ccc(Cl)cc3)O2)c1	2	19*	.	2	.
COc1cc(C(=O)NCCN2CCN(C(=O)c3cc(OC)c(OC)c(OC)c3)CC2)cc(OC)c1OC	18	29*	-20	0	1
COC(=O)c1cn(NC(=O)c2ccc(OC)c(OC)c2)c(=O)c2ccccc12	-2	.	.	.	29
C[C@@H]1CN([C@@H](C)CO)C(=O)c2cccc(NC(=O)c3nc4ccccc4s3)c2O[C@@H]1CN(C)Cc1ccc(C(F)(F)F)cc1	9	18*	.	0	.
Cc1ccc(N2C(=O)C3C4C=CC(CNC(=S)N5CCN(c6cccc(C)c6)C(C)C5)(O4)C3C2=O)cc1 (centres undefined)	-6	0	105*	6	-1
CN(C)C(=O)CSc1nc(SCC(=O)N(C)C)n(-c2ccccc2)n1	-1	.	-26	.	4
CN(C)CC(=O)N[C@H]1CC[C@@H](CCNS(=O)(=O)c2ccccc2)O[C@@H]1CO	3	2	.	-61	.
Cc1noc(C)c1S(=O)(=O)N(C)C[C@@H]1OCCCC[C@@H](C)Oc2ccc(NC(=O)Nc3cccc4ccccc34)cc2C(=O)N([C@H](C)CO)C[C@@H]1C	-4	20*	.	1	.
CC12CCC(C(=O)O)(c3nc4cc([N+](=O)[O-])ccc4nc31)C2(C)C (centres undefined)	-5	-4	9	10	-1
Oc1ccccc1C=NNC(=S)Nc1ccc(F)cc1	+	0	-9	-1	-2
O=C(C[C@H]1C[C@H]2c3cc(NC(=O)Nc4ccccc4F)ccc3O[C@H]2[C@@H](CO)O1)NCc1ccncc1	-12	16*	.	-2	.
COC(=O)N(C)C[C@H]1OCc2ccccc2-c2c(n(C)c3ccccc23)C(=O)N([C@@H](C)CO)C[C@@H]1C	5	18*	.	3	.
C[C@H]1CN([C@@H](C)CO)C(=O)c2cc(NS(C)(=O)=O)ccc2O[C@H]1CN(C)Cc1ccc(C(=O)O)cc1	-6	8	.	-2	.
C[C@@H]1CN([C@@H](C)CO)C(=O)c2cc(NS(=O)(=O)c3ccc(F)cc3)ccc2O[C@@H](C)CCCCO[C@H]1CN(C)S(=O)(=O)c1cccs1	0	4	.	0	.
O=C(Nc1ccc(Cl)cc1)N[C@@H]1CC[C@@H](CCn2cc(C3(O)CCCC3)nn2)O[C@H]1CO	7	1	.	1	.
O=C(CSc1cccc[n+]1[O-])Nc1ccc(Br)cc1Br	-1	-7	-6	-2	1
CO[C@@H]1CN(C)C(=O)c2cc(NC(=O)c3ccccc3)ccc2OC[C@H](C)N(C(=O)C2CC2)C[C@@H]1C	2	5	.	0	.
Cc1ccc(OCCSc2nc3ccccc3n2CC(=O)O)cc1	-3	16*	5	12	-4
C[C@@H]1CN([C@@H](C)CO)C(=O)Cc2cc(NC(=O)Nc3cccc4ccccc34)ccc2O[C@H]1CN(C)C(=O)NC1CCCCC1	-2	2	.	0	.
O=C1S/C(=C\c2ccc(N3CCOCC3)o2)C(=O)N1Cc1c(F)cccc1Cl	-5	-8	97*	1	0

Screens from PubChem.
